Assay results as given in PubChem BioAssay.
This is one part of the list. Unmarked numbers belong to inactive results. The source made the active and inactive calls.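 Rule for the calls, unless noted: active = signal rise of at least 3 SD above the untreated control mean, in both duplicate wells; inactive = the rest.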

System: not listed separately
Assay: nonspecific thallium flux increase in parental CHO-K1, confirmation, counter-screen for KCNQ2 potentiator project, cell-based, FluxOR thallium flux, duplicate (AID 2282);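 note: counter screen of KCNQ2 potentiator hits so any rise reflects channel-independent effects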
Conditions: parental CHO-K1 cells, FluxOR thallium flux fluorescence; at 10 µM; active compounds read high; zero = vehicle mean+3SD, 100% = vehicle-minus-blank window

SMILES | activity increase over 3SD of controls
Cc1[nH]n(-c2cccc(Cl)c2)c(=O)c1/C=N/n1c(C)nc2ccccc2c1=O | 36% (active)
O=C(NCc1ccc2c(c1)OCO2)C12CC3CC(CC(C3)C1)C2 | -12%
Cc1ccc(CS(=O)(=O)c2ncc(Cl)c(C(=O)Nc3nnc(C)s3)n2)cc1 | 30.6% (active)
CCn1c(O)c(N=NC2=NC(=O)CS2)c2cc(C)ccc21 | -1.5%
Cc1cccc(NC(=O)CSC(N)=O)c1C | -5%
O=C(NCc1ccc2c(c1)OCO2)c1ccc(Cl)s1 | 5.5% (active)
Cc1ccc(NC(=O)C2CC2c2ccccc2)cc1 (centres undefined) | 58.6% (active)
N#Cc1c(-c2ccccc2)nc(SCc2cccc(C(F)(F)F)c2)[nH]c1=O | -8.3%
CCn1c2ccccc2c2cc(NC(=O)CNC)ccc21 | -6.1%
CCOC(=O)c1c(NC(=S)NC)sc2c1CCCC2 | 6.2% (active)
Cc1cccc(NC(=O)c2nc(S(=O)(=O)Cc3ccccc3)ncc2Cl)c1 | -15.5%
CC(NC(=O)Nc1ccccc1)c1ccccc1 (centres undefined) | -4.7%
Cc1ccc(/C=N/NC(=O)c2cc3ccccc3cc2O)o1 | 42.5% (active)
CSc1nnc(NC(=O)c2nc(S(=O)(=O)Cc3ccc(C)cc3)ncc2Cl)s1 | -8.9%
CC1=C/C(=N\OS(=O)(=O)c2ccccc2)C=CC1=O | -13.5%
O=C(Nc1ccc(Oc2ccccc2)cc1)c1ccco1 | -13.5%

SMILES | activity increase over 3SD of controls
C/C(=N\NC(=O)c1ccoc1C)c1ccccc1O | 53.8% (active)
CCc1ccc(NC(=O)C(=O)NNC(=O)c2cccs2)cc1 | -16%
COc1cccc(NC(=O)C2C(c3ccccc3)C2(Cl)Cl)c1 (centres undefined) | -15.2%
CS(=O)(=O)c1sc(C(=O)NC(=S)Nc2ccc(OC(F)(F)F)cc2)c2c1C=CCC2 | -1.6%
CCOC(=O)c1sc(=S)n2c1[nH]c(=O)c1ccc(C(=O)OC)cc12 | -16.8%
CCCc1nc2sc3c(c2c(=O)n1NC(=O)CCCl)CCCC3 | -7%
CCn1c(=S)[nH]c2sc3c(c2c1=O)CCCCC3 | -14.2%
S=C(NCc1ccc(Cl)cc1)NC12CC3CC(CC(C3)C1)C2 | 46.3% (active)
COc1ccc(NC(=O)/C(Cl)=C(/Cl)S(=O)Cc2ccc(C)cc2)cn1 (centres undefined) | -1.5%
CCC1(C)Cc2c(sc3nnn(CC(=O)Nc4ccc(Cl)cc4)c(=O)c23)CO1 (centres undefined) | -19.3%
FC(F)(F)c1cccc(NC(=S)Nc2cccc(Cl)c2)c1 | -22.1%
COc1ccc(C(=O)Nc2ncc3c(n2)-c2ccccc2CC3)cc1 | -7.8%
CC(NC(=O)Nc1cccc([N+](=O)[O-])c1)c1ccc2c(c1)OCO2 (centres undefined) | 19.3% (active)
Oc1c(Cl)cc(Cl)cc1/C=N/c1ncn[nH]1 | -13.3%
CCC1(C)Cc2c(sc3[nH]c(=S)n(Cc4ccccc4)c(=O)c23)CO1 (centres undefined) | -13%
Cc1cccc(NC(=S)NC(=O)c2ccc(Br)o2)c1 | -7%

Molecular target: Potassium voltage-gated channel subfamily KQT member 1 (Homo sapiens) (UniProt P51787)
Sequence (P51787 whole entry, looked up): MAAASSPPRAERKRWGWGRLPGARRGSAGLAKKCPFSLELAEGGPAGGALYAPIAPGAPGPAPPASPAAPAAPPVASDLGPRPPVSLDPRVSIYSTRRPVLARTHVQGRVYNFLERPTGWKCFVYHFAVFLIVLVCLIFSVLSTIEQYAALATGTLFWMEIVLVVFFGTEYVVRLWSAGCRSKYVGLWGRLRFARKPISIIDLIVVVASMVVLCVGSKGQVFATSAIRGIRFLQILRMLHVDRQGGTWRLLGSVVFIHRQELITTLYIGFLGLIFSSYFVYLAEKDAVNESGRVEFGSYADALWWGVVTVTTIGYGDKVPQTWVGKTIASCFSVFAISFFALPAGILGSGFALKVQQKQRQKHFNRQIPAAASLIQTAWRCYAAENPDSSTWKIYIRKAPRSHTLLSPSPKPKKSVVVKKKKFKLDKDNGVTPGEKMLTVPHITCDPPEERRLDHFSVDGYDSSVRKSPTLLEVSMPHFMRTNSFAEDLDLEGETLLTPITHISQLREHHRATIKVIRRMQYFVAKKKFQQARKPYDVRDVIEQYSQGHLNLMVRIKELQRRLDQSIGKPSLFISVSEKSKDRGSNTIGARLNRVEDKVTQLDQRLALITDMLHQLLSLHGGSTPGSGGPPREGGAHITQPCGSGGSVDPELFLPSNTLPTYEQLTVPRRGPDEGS
Assay: human KCNQ1 channel potentiation off-target, confirmation, selectivity assay for KCNQ2 potentiator project, cell-based, CHO, FluxOR thallium flux (AID 2283;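 active = fluorescence ratio rise of at least 3 SD of vehicle wells above their mean, in both replicate wells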;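 note: 0% = vehicle mean plus 3 SD and 100% = vehicle minus unstimulated blank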)
Conditions: CHO KCNQ1 stable, FluxOR thallium flux fluorescence; at 10 µM; active compounds read high; beyond 3SD, as % of vehicle-control signal

SMILES | activation over 3SD threshold
Cc1[nH]n(-c2cccc(Cl)c2)c(=O)c1/C=N/n1c(C)nc2ccccc2c1=O | -26.8%
O=C(NCc1ccc2c(c1)OCO2)C12CC3CC(CC(C3)C1)C2 | -10.2%
Cc1ccc(CS(=O)(=O)c2ncc(Cl)c(C(=O)Nc3nnc(C)s3)n2)cc1 | 79.7% (active)
CCn1c(O)c(N=NC2=NC(=O)CS2)c2cc(C)ccc21 | -22.6%
Cc1cccc(NC(=O)CSC(N)=O)c1C | -15.2%
O=C(NCc1ccc2c(c1)OCO2)c1ccc(Cl)s1 | 49.7% (active)
Cc1ccc(NC(=O)C2CC2c2ccccc2)cc1 (centres undefined) | 64.2% (active)
N#Cc1c(-c2ccccc2)nc(SCc2cccc(C(F)(F)F)c2)[nH]c1=O | -15%
CCn1c2ccccc2c2cc(NC(=O)CNC)ccc21 | -12.2%
CCOC(=O)c1c(NC(=S)NC)sc2c1CCCC2 | -17.4%
Cc1cccc(NC(=O)c2nc(S(=O)(=O)Cc3ccccc3)ncc2Cl)c1 | -22.3%
CC(NC(=O)Nc1ccccc1)c1ccccc1 (centres undefined) | -0.5%
Cc1ccc(/C=N/NC(=O)c2cc3ccccc3cc2O)o1 | -6.4%
CSc1nnc(NC(=O)c2nc(S(=O)(=O)Cc3ccc(C)cc3)ncc2Cl)s1 | -21.2%
CC1=C/C(=N\OS(=O)(=O)c2ccccc2)C=CC1=O | -8.8%
O=C(Nc1ccc(Oc2ccccc2)cc1)c1ccco1 | 26% (active)

SMILES | activation over 3SD threshold
C/C(=N\NC(=O)c1ccoc1C)c1ccccc1O | -7.3%
CCc1ccc(NC(=O)C(=O)NNC(=O)c2cccs2)cc1 | 85.7% (active)
COc1cccc(NC(=O)C2C(c3ccccc3)C2(Cl)Cl)c1 (centres undefined) | 4.2% (active)
CS(=O)(=O)c1sc(C(=O)NC(=S)Nc2ccc(OC(F)(F)F)cc2)c2c1C=CCC2 | 45.7% (active)
CCOC(=O)c1sc(=S)n2c1[nH]c(=O)c1ccc(C(=O)OC)cc12 | 4.8% (active)
CCCc1nc2sc3c(c2c(=O)n1NC(=O)CCCl)CCCC3 | 28.9% (active)
CCn1c(=S)[nH]c2sc3c(c2c1=O)CCCCC3 | -21.6%
S=C(NCc1ccc(Cl)cc1)NC12CC3CC(CC(C3)C1)C2 | -0.2%
COc1ccc(NC(=O)/C(Cl)=C(/Cl)S(=O)Cc2ccc(C)cc2)cn1 (centres undefined) | -20.5%
CCC1(C)Cc2c(sc3nnn(CC(=O)Nc4ccc(Cl)cc4)c(=O)c23)CO1 (centres undefined) | 4.5% (active)
FC(F)(F)c1cccc(NC(=S)Nc2cccc(Cl)c2)c1 | -10.3%
COc1ccc(C(=O)Nc2ncc3c(n2)-c2ccccc2CC3)cc1 | 8.3% (active)
CC(NC(=O)Nc1cccc([N+](=O)[O-])c1)c1ccc2c(c1)OCO2 (centres undefined) | 80% (active)
Oc1c(Cl)cc(Cl)cc1/C=N/c1ncn[nH]1 | -9.2%
CCC1(C)Cc2c(sc3[nH]c(=S)n(Cc4ccccc4)c(=O)c23)CO1 (centres undefined) | -16.6%
Cc1cccc(NC(=S)NC(=O)c2ccc(Br)o2)c1 | -15.7%
